Giardia killer: Giardia lamblia killing; Giardia lamblia trophozoite viability; activity change, % at 7.66 µM, hits read low; 340,000 tested, 0.15% active; in the data active = activity change below about -80%; inconclusive = between about -30% and that limit;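 also: parasites exposed to compound for two days anaerobically before the ATP read; % is scaled to controls: 0 for no effect and ±100 for the full control effect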
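Luminescence from cellular ATP indicates surviving trophozoites (100 cells/well) following 48 hrs anaerobic compound treatment at 37 deg C; signal develops 15-30 min at room temperature.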
BRCA1 expr act: increases BRCA1 expression | MCF7-BRCA1-FFLuc reporter, luminescence, 48 h; response scale: scaled: vehicle 0%, 10 µM genistein 100% | Potency, µM (titrated, usually from 46.1 µM), inactives show at the top dose activation, hits mostly activators | 380,000 tested, 1.1% active | AID 624202; also: potency is read from the fitted curve at half-maximal effect; nearly all actives have a fitted effect of over 80% in size
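Quantitative HTS in MCF7 cells stably reporting BRCA1 expression via firefly luciferase. Compound treatment lasts 48 h at 37 °C in phenol-red free MEM. Activation is expressed relative to genistein at 10 microM and DMSO.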
p53 reactivator: re-activators of mutant p53; H1299 p53-A138V BP100-luciferase reporter, luminescence, 24 h; Potency, µM (series often up to 92.2 µM), without a hit: top-dose activity change, positive = activation, most hits filed as activators; 320,000 tested, 0.063% active; also: potency is read from the fitted curve at half-maximal effect; % of control where 0% means no effect; nearly all actives have a fitted effect of over 45% in size
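p53-null H1299 cells stably carrying temperature-sensitive p53-A138V and a BP100-luciferase reporter were pinned with compounds (4-point, 1:5 series) and held 24 hrs at 37 deg C. Luminescence was read 10 min after detection reagent.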
ELG1 repair inh: inhibitors of ELG1-dependent DNA repair in HEK293T cells; HEK293T ELG1-luciferase reporter, luminescence, 16 h; DNA damage induced by 5-fluorouridine; Potency, µM (top dose mostly 46.1 µM), without a hit: top-dose activity change, negative = inhibition, hits mostly inhibitors; 330,000 tested, 2.3% active; AID 504467; also: potency is read from the fitted curve at half-maximal effect; % is scaled to controls: 0 for no effect and ±100 for the full control effect; nearly all actives have a fitted effect of over 55% in size
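Luminescence from the luciferase reporter, measured 30 min after ONE-Glo reagent at room temperature, was the read-out. Beforehand, 2,000 cells per well were exposed for 16 hr at 37 °C to 5-fluorouridine together with compound or vehicle.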
RORgamma inh: ROR gamma (mouse) transcription inhibition | P51450 | Drosophila S2 Gal4-RORgamma UAS-luciferase reporter, 20 h | Potency, µM (top dose mostly 53.6 µM), for the others: top-dose activity change, negative = inhibition, hits mostly inhibitors | 310,000 tested, 5.4% active; also: potency is read from the fitted curve at half-maximal effect; % is scaled to controls: 0 for no effect and ±100 for the full control effect; nearly all actives have a fitted effect of over 60% in size
Target sequence (P51450 whole entry, looked up, the tested form may be a part): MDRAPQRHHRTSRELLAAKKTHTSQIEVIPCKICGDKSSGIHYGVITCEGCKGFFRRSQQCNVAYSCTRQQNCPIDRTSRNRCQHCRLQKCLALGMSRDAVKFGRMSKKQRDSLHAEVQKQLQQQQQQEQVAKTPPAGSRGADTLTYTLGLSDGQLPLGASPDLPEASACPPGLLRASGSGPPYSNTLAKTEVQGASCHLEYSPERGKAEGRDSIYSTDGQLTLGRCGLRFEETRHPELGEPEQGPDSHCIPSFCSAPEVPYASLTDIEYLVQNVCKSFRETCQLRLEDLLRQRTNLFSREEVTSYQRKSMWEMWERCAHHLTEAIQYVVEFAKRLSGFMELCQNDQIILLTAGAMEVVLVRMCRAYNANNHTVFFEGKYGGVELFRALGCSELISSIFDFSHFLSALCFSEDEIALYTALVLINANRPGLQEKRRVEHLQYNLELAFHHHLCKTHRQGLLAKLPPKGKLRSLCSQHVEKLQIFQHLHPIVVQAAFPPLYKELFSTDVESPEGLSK
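Luminescence from a UAS-regulated Photinus luciferase reporter in stably transfected Drosophila Schneider cells is measured; decreased signal marks ROR gamma inhibition. Fusion expression is induced by 700 uM copper sulfate for 20 hr.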
Gal4-VP16 FLuc: counter-screen for ROR gamma inhibitors: Gal4-VP16 reporter. Drosophila S2 Gal4-VP16 UAS-luciferase, luminescence, 20 h. Potency, µM (doses to about 53.6 µM), inactives show at the top dose activity, negative = inhibition, hits mostly inhibitors. 310,000 tested, 3.5% active;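 also: Gal4-VP16 expression switched on by copper sulfate through the metallothionein promoter; potency is read from the fitted curve at half-maximal effect; % is scaled to controls: 0 for no effect and ±100 for the full control effect; nearly all actives have a fitted effect of over 50% in size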
The depositor's hits bear a star; ? = inconclusive; . = not tested or not shown; [ ] = remark or other dose. The list is not random: actives were taken first. Their share in the collection is about 7.6%. Unless noted, calls follow the shape of the dose curve; as a rule, active = well fitted curve in the direction sought with a large enough effect; inconclusive = small, poorly fitted or top-dose-only effect, or another doubt; inactive = no such curve, though single readings can be large; an effect the other way counts as inactive or inconclusive.

SMILES	Giardia killer	BRCA1 expr act	p53 reactivator	ELG1 repair inh	RORgamma inh	Gal4-VP16 FLuc
O=C(CCN1CCc2ccccc2CC1)c1ccc2c(c1)OCCO2	-5.4	-53.3%	-14.6%	-7.3%	6.31µM*	3.98µM*
C[C@H](CO)N1C[C@H](C)[C@@H](CN(C)Cc2ccc3c(c2)OCO3)Oc2c(NC(=O)Cc3ccccc3)cccc2C1=O	-2.4	-39.1%	-4.9%	?	.	.
CC1CCCCC1NC(=O)CSc1ccsc1[N+](=O)[O-] (configuration not stated)	?	-39.0%	7.8%	10.0%	27.3%	-5.2%
O=C(/C=C/c1cccc(Cl)c1)c1ccc([N+](=O)[O-])o1	-1.5	-81.4%	-17.7%	7.3µM*	.	.
COc1ccc(-c2n[nH]c(=S)n2/N=C/c2cccn2C)cc1	-2.5	-21.1%	-2.6%	2.4%	24.9%	-0.1%
COc1ccc(NC(=O)n2ncc3c(C)cccc32)cc1OC	-3.6	?	?	?	1.12µM*	?
COCCNc1nnc(SCC(=O)Nc2cc(-c3ccccc3)nn2-c2ccccc2)s1	-15.3	-6.8%	-2.6%	20.6µM*	-28.6%	-27.8%
Cc1ccc(CNC(=O)CN2C(=O)NC3(CCCC3)C2=O)cc1	16.4	-53.1%	4.1%	-1.7%	.	.
COC(=O)CNC(=O)C1CCCN1C(=O)CNC(=O)OC(C)(C)C (configuration not stated)	13.1	13.1%	9.3%	?	-4.4%	?
N#C/C(=C(/O)COC(=O)c1ccc(O)cc1)c1nc2ccccc2[nH]1	-21.3	-9.9%	2.8%	?	11.6%	2.4%
Brc1ccc(/C=N/Nc2nc3ccccc3o2)cc1	-9.5	?	?	?	8.91µM*	?
O=C(C1CCN(S(=O)(=O)c2cccc3nsnc23)CC1)N1CCn2c1nc1ccccc12	-11.1	-28.3%	1.9%	6.51µM*	-7.4%	-6.2%
COc1ccc(OCC(=O)N/N=C2\CCCc3ccccc32)cc1	-9.1	13.5%	15.3%	15.0%	?	-4.5%
CCOc1ccc(N(CC(=O)Nc2ccc(C)cc2C)S(C)(=O)=O)cc1	14.3	7.4%	?	1.6%	35.0%	8.7%
COCCn1c(SCC(=O)NCc2ccc3c(c2)OCO3)nnc1-c1c[nH]c2ccccc12	19.1	-17.3%	2.5%	?	8.5%	-3.2%
CC1=NN(c2nc(C)cc(C)n2)C(=O)C1CCC(C)C (configuration not stated)	-1.4	-1.6%	6.1%	17.6%	2µM*	7.94µM*
C/C(=C\C(=S)Nc1ccccc1)Nc1cccc2ccccc12	-4.2	-35.1%	7.2%	6.3%	15.8µM*	?
Cn1c(-c2cccc3ccccc23)n[nH]c1=S	-9.8	-12.7%	1.4%	22.2%	10µM*	?
O=C(NCCc1ccccc1)C(c1cccs1)N(C(=O)c1csnn1)C1CC1 (configuration not stated)	17.6	-14.1%	?	-3.2%	37.1%	-0.5%
C/C(CC(=O)NC12CC3CC(CC(C3)C1)C2)=N\NC(=O)c1ccc(C)cc1	-8.4	-2.0%	3.0%	2.1%	?	?
COC(=O)c1c(NC(=O)C2CC2)sc2c1CCCC2	35.9	-18.7%	-6.8%	2.1%	?	-10.7%
CCOc1ccc(NC(=S)Nc2cc(C)[nH]n2)cc1	8.4	-31.4%	5.0%	0.0%	3.16µM*	7.08µM*
C/C(=N\NC1=NCCN1)c1ccc(Cl)cc1	24.1	0.0%	-2.3%	0.6%	1.7%	-1.1%
CC1CC(C(=O)Nc2ccccc2)C(=O)O1 (configuration not stated)	-8.1	0.0%	.	.	.	.
Cc1ccc(NC(=O)/C(C#N)=C/c2cccs2)c(C)c1	-9.6	3.98µM*	22.7%	?	-32.1%	-0.5%[0.365 µM]
SMILES	Giardia killer	BRCA1 expr act	p53 reactivator	ELG1 repair inh	RORgamma inh	Gal4-VP16 FLuc
O=C(Nc1ccc(Cl)cc1C(=O)NCc1cccnc1)c1ccc(Cl)cc1Cl	9.9	-69.2%	-2.1%	?	?	-0.6%
Cc1ccc(NC(=O)CCC(=O)c2ccc(F)cc2)cc1Cl	-20.5	2.8%	-1.0%	6.9%	-3.9%	-2.5%
O=C(COC(=O)Cc1ccsc1)NCC12CC3CC(CC(C3)C1)C2	3.5	3.8%	-1.4%	13.7%	-10.3%	-6.0%
CCc1ccc(C(O)c2ncc(-c3ccc(C(F)(F)F)cc3)[nH]2)cc1 (configuration not stated)	.	7.2%	.	.	.	.
CC(C)OC(=O)c1c2c(n3ccccc13)C(=O)c1ccccc1C2=O	-29.2	-33.1%	4.2%	18.4µM*	-24.5%	-12.1%
Cc1ccc(C)c(OCC(=O)Nc2ccc(S(=O)(=O)Nc3ccccn3)cc2)c1C	-0.5	?	-5.2%	-8.9%	-3.0%	-5.0%
NS(=O)(=O)c1ccc(CCNCc2cc(Br)ccc2OCc2ccccc2)cc1	7.7	-18.8%	1.2%	-5.5%	?	15.8µM*
CC(C)COC(=O)NCC12C=CC(O1)C1C(=O)N(c3ccc(Cl)cc3)C(=O)C12 (configuration not stated)	6.5	-1.5%	0.5%	2.3%	3.98µM*	20µM*
Cc1ccc(C)c(NC(=O)CNS(=O)(=O)c2ccccc2)c1	7.8	-18.4%	4.7%	3.9%	0.1%	-3.4%
Cc1ccc(-c2cc(C(=O)N(C)CC(=O)Nc3ccccc3Br)c3ccccc3n2)o1	3.6	2.7%	-2.8%	5.17µM*	.	.
O=C(Nc1ccc(-c2cscn2)cc1)C1CCCN(Cc2ccccc2)C1 (configuration not stated)	13.4	33.9%	1.8%	2.1%	1.78µM*	-21.3%
FC(F)(F)c1cccc(NC(=S)Nc2ccc(Cl)cc2Cl)c1	12.7	-74.5%	2.5%	1.3%	?	-25.3%
COc1ccccc1OCCNC(=O)c1cccc(S(=O)(=O)N2CCN(Cc3ccccc3)CC2)c1	11.1	-6.6%	-2.9%	20.6µM*	.	.
O=C(C1CCCN(S(=O)(=O)c2cccc3nsnc23)C1)N1CCc2ccccc2C1 (configuration not stated)	5.4	-31.2%	-10.4%	16.4µM*	40.1%	-0.6%
COc1ccc2nc(C)c(C(=O)NN)cc2c1	-6.5	-2.8%	-1.0%	-1.3%	?	-23.8%
CCc1ccc(S(=O)(=O)/N=C2\C=CC(=O)c3ccccc32)cc1	.	.	-11.1%	?	?	?
COc1ccc(-c2nc(-c3ccccc3)c(Nc3ccc4ccccc4c3)o2)cc1	.	.	.	.	?	3.0%
